Data on five compounds can be found in PubChem BioAssay.

The structures appear in SMILES notation. Active and inactive are the calls of the source.

Assay [1] can be described thus: optical density shifts of acrAB sulA E. coli – strain DRC41, OD650, 48 h, E. coli filamentation inducer project, primary screen (AID 1152).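 Further: E. coli MC1000 strain DRC41 lacking acrAB efflux pump and sulA.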 Conditions: higher = more signal, called active from +8 up or from −8 down.
The nature of assay [2]: probe aLefty1 binding on compound microarray – biochemical, small-molecule microarray, 635/667 nm fluorescence, primary screen (AID 1153).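 Further: score merges spot fluorescence with signal-to-noise ratio from the scanned slide images.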 Conditions: higher = more signal.
A short description of assay [3]: plasmodial surface anion channel blockers, osmotic lysis – cell-based, P. falciparum Indochina, OD700, 1 h, primary screen (AID 1154). Conditions: P. falciparum Indochina infected RBC osmotic lysis, higher = more signal, called active from +8 up or from −8 down.
A short description of assay [4]: plasmodial surface anion channel blockers, osmotic lysis – cell-based, P. falciparum Indochina, OD700, 2 h, primary screen (AID 1155).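 Further: lysis reports solute entry through the parasite surface anion channel PSAC.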 Conditions: P. falciparum Indochina infected erythrocytes, higher = more signal, called active from +8 up or from −8 down.
Assay [5] can be described thus: changes in parasitized red cell lysis, either direction – P. falciparum Indochina, OD700, 3 h, PSAC antagonist project, primary screen (AID 1156). Conditions: P. falciparum-infected erythrocytes, osmotic lysis, higher = more signal, called active from +8 up or from −8 down.
A short description of assay [6]: plasmodial surface anion channel blockers, osmotic lysis – cell-based, P. falciparum Indochina, OD700, 18 h, primary screen (AID 1157). Conditions: P. falciparum Indochina infected erythrocytes, osmotic lysis OD700, 18 h; higher = more signal, called active from +8 up or from −8 down.
A short description of assay [7]: S6 kinase pathway phospho-S6 level changes – cell-based, A549, cytoblot, luminescence, serum-stimulated, primary screen (AID 1158).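 Further: serum-stimulated A549 lung adenocarcinoma cells; signal is phosphorylated S6 detected by cytoblot immunostaining with HRP secondary.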 Conditions: 5 h, higher = more signal.
Assay [8] has as its target NADPH oxidase 2 (Homo sapiens) (UniProt P04839). Briefly: compounds shifting NOX2 Amplex Red fluorescence – cell-based, HEK293-NOX2, PMA-stimulated, NOX inhibitor project, primary screen (AID 1159). Further: test concentration not given here. Conditions: 45 min, higher = more signal, called active from +8 up or from −8 down.
The target of assay [9] is NADPH oxidase 4 (Homo sapiens) (UniProt Q9NPH5). Briefly: compounds shifting NOX4 Amplex Red fluorescence – cell-based, HEK293-NOX4, tetracycline-induced, NOX inhibitor project, primary screen (AID 1160). Conditions: HEK293-NOX4, Amplex Red H2O2 fluorescence, 45 min; higher = more signal, called active from +8 up or from −8 down.
Chain of NADPH oxidase 4 (Homo sapiens) (Q9NPH5 whole entry, looked up): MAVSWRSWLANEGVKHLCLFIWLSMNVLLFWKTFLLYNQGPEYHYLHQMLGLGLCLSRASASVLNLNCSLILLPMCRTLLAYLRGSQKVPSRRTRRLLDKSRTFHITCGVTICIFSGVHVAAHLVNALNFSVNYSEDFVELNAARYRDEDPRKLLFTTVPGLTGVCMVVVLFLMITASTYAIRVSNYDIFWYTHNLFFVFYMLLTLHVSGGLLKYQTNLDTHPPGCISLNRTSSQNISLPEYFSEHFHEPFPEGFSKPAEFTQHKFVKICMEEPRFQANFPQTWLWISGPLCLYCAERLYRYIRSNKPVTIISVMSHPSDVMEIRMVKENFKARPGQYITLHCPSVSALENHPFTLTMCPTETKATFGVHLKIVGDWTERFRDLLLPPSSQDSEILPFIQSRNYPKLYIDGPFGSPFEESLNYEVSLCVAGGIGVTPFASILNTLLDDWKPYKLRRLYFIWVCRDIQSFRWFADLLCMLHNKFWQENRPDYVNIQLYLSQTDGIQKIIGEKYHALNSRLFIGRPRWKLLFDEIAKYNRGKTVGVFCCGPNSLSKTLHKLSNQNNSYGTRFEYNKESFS
Assay [10] deals with NADPH oxidase 5 (Homo sapiens) (UniProt Q96PH1). The assay is described as follows: compounds shifting NOX5 Amplex Red fluorescence – cell-based, HEK293-NOX5, NOX inhibitor project, primary screen (AID 1161). Conditions: HEK293-NOX5, ionomycin, 45 min, higher = more signal.
Chain of NADPH oxidase 5 (Homo sapiens) (Q96PH1 whole entry, looked up): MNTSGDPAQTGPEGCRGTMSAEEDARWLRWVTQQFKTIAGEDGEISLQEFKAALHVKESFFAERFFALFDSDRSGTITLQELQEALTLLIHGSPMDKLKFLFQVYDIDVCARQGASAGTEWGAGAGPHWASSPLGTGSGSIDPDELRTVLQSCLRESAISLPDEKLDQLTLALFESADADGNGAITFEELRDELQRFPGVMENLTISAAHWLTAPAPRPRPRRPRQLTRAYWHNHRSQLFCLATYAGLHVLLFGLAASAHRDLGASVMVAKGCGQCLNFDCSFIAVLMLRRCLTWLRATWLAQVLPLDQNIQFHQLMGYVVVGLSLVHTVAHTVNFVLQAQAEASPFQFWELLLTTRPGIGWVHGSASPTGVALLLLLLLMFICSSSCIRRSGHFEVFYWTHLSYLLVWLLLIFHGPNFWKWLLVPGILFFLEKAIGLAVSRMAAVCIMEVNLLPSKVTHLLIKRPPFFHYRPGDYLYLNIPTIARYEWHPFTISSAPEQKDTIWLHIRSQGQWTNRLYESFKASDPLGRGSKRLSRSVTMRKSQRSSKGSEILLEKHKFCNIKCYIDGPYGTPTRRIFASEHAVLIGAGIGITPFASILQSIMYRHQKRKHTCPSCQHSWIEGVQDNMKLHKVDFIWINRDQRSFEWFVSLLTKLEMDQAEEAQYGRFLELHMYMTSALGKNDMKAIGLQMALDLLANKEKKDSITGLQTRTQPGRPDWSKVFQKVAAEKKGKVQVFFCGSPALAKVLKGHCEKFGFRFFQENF
A short description of assay [11]: compound effects on lung adenocarcinoma cell viability – A549, calcein-AM fluorescence, 48 h, basal, profiling panel (AID 1162). Further: test concentration not given here. Conditions: higher = more signal.
Assay [12] is described as follows: compound effects on differentiated 3T3-L1 adipocyte viability – cell-based, 3T3-L1 adipocytes, calcein-AM fluorescence, 48 h, basal, profiling panel (AID 1163). Further: test concentration not given here. Conditions: 3T3-L1 adipocytes viability, higher = more signal.
Assay [13] in a line: compound effects on hepatocellular carcinoma cell viability – HepG2, calcein-AM fluorescence, 48 h, basal, profiling panel (AID 1164). Further: test concentration not given here. Conditions: higher = more signal.
Assay [14] in a line: compound effects on multiple myeloma cell viability – MM1S, calcein-AM fluorescence, 48 h, basal, profiling panel (AID 1165). Further: test concentration not given here. Conditions: higher = more signal.
A short description of assay [15]: calcein-AM signal in unstimulated myeloma cells – cell-based, calcein-AM fluorescence, 48 h, PK04 Diversity Set, profiling panel (AID 1166).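 Further: cells grown under basal conditions without added stimulus; test concentration not given here.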 Conditions: RPMI8226 myeloma viability, higher = more signal.
Assay [16] is described as follows: JC-1 mitochondrial signal, unstimulated HepG2 cells – cell-based, JC-1 fluorescence, 24 h, 100 nL compound, profiling panel (AID 1167). Further: test concentration not given here. Conditions: HepG2 mitochondrial potential, higher = more signal.
The nature of assay [17]: JC-1 mitochondrial signal, unstimulated adipocytes – cell-based, JC-1 fluorescence, 3T3-L1 adipocytes, 24 h, 100 nL compound, profiling panel (AID 1168). Further: test concentration not given here. Conditions: JC-1 mitochondrial fluorescence, higher = more signal, called active from +8 up or from −8 down.
Assay [18] can be described thus: JC-1 mitochondrial signal, unstimulated myeloma cells – cell-based, JC-1 fluorescence, RPMI8226, 24 h, 100 nL compound, profiling panel (AID 1169). Further: test concentration not given here. Conditions: JC-1 mitochondrial potential fluorescence, higher = more signal.
Assay [19] is described as follows: JC-1 mitochondrial signal, unstimulated MM1S myeloma – cell-based, JC-1 fluorescence, 24 h, 100 nL compound, profiling panel (AID 1170). Further: test concentration not given here. Conditions: MM1S mitochondrial potential, higher = more signal.
Assay [20] can be described thus: resazurin metabolic signal in A549 cells – cell-based, resazurin fluorescence, 24 h, PK04 Diversity Set, profiling panel (AID 1171). Further: test concentration not given here. Conditions: A549 viability, higher = more signal, called active from +8 up or from −8 down. In general terms: Alamar Blue is a resazurin reagent that responds to reducing activity.

Chain of NADPH oxidase 2 (Homo sapiens) (P04839 whole entry, looked up): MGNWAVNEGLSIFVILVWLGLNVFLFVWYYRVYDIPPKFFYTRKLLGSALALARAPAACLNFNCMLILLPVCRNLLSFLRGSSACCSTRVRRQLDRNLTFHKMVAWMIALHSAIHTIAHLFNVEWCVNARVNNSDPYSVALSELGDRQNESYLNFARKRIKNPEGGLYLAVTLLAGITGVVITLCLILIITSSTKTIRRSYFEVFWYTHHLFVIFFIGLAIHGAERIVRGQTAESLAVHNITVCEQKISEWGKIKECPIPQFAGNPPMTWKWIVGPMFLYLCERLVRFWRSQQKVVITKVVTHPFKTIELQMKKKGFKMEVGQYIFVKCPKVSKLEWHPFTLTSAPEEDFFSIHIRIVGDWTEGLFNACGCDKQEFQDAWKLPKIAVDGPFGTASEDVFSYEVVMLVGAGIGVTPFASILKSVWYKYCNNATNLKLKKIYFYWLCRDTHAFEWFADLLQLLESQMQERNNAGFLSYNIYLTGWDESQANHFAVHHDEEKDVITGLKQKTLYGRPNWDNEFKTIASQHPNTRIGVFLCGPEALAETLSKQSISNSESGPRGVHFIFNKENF

In the case of `C[C@@H](c1ccccc1)N1C(=O)[C@H]2[C@H]3[C@H](O)[C@H](O)CC(=NO[C@@H]4O[C@H](CO)[C@@H](O)[C@H](O)[C@H]4O)[C@H]3CC[C@H]2C1=O`, the z-score was 0.391 (inactive) in [1]; -0.483 (inactive) in assay [3]; -0.205 (inactive) in [4]; -0.0944 (inactive) in assay [5]; -0.0378 (inactive) in assay [6]; -0.0015 in assay [7]. In addition, the z-score in assay [8] is 1.5 (inactive); in assay [9], -1.93 (inactive); in assay [10] it was -0.63; in assay [11], -0.306; in assay [12], 0.221; in assay [13], -0.492. The z-score is 0.254 in assay [14]; -0.599 in assay [15]; -0.364 in assay [16]; -0.507 (inactive) in assay [17]; 0.0338 in assay [18]; -0.15 in assay [19]. Also, the z-score in assay [20] is -0.154 (inactive). Moreover, the composite z-score in assay [2] stood at 1.16.
`CC(C)=CCCC(C)=CCON=C1C[C@@H](O)[C@@H](O)[C@@H]2[C@@H]3C(=O)N(C[C@@H]4CCCO4)C(=O)[C@@H]3CC[C@H]12`: the z-score is -0.249 (inactive) in assay [1]; 2.57 (inactive) in [3]; 0.847 (inactive) in assay [4]; 0.193 (inactive) in [5]; 0.55 (inactive) in assay [6]; 0.659 in assay [7]. The z-score in [8] is 0.0784 (inactive); in assay [9], 0.256 (inactive); in [10] it was -2.11; in [11] it was -0.0285; in [12] it was -0.789; in [13], -0.758. The z-score in assay [14] was 0.253; in assay [15], -0.674; in [16], -0.915; in [17] it was -0.528 (inactive); in [18], 0.569; in [19] it was -0.789. Besides, the z-score in assay [20] is 0.691 (inactive). In assay [2], this compound gave a composite z-score of -0.0501.
Regarding `CO[C@H]1COC(=O)[C@@H](C)COC(=O)[C@@H](OCc2ccccc2)C=C[C@@H]1C`, the z-score in assay [1] was -0.303 (inactive); in [3], -0.347 (inactive); in [4], 0.32 (inactive); in [5] it was 0.328 (inactive); in [6] it was -0.0659 (inactive); in [7], -0.286. The z-score in assay [8] was 0.237 (inactive); in [9], 0.566 (inactive); in assay [10], -0.609; in [11] it was -0.162; in assay [12], -0.197; in assay [13] it was 0.373. In addition, the z-score was -0.112 in assay [14]; 0.473 in assay [15]; 0.485 in [16]; 0.531 (inactive) in [17]; 0.458 in assay [18]; 0.0911 in assay [19]. The z-score in assay [20] is 0.39 (inactive). In assay [2], the composite z-score is -0.235.
For `CC(C)CON=C1[C@H]2CCn3c(=O)n(Cc4cc5c(cc4Cl)OCO5)c(=O)n3[C@H]2[C@H](O)[C@@H]2O[C@H]12`, the z-score in assay [1] is -1.41 (inactive); in assay [3] it was 0.292 (inactive); in assay [4], -1.05 (inactive); in assay [5], 0.599 (inactive); in [6], -2.22 (inactive); in assay [7], 0.261. Further, the z-score was 0.42 (inactive) in [8]; 0.223 (inactive) in assay [9]; -0.799 in assay [10]; -1.37 in assay [11]; 0.719 in assay [12]; -0.0623 in assay [13]. Further, the z-score in assay [14] was -0.053; in assay [15], -0.62; in assay [16] it was -0.0638; in assay [17], -0.443 (inactive); in assay [18] it was 0.207; in [19], -0.354. For the same compound, in assay [20], the z-score was -0.647 (inactive). The composite z-score in assay [2] is 0.0004.
On to `Cc1ccc(S(=O)(=O)OC[C@H]2CN3[C@H](c4ccc(Br)cc4)[C@@H](C)CC[C@H]3C(=O)O2)cc1`, for which the z-score in [1] is 0.399 (inactive); in [3], 3.18 (inactive); in assay [4], 0.57 (inactive); in [5] it was 0.896 (inactive); in assay [6], 0.761 (inactive); in [7], 0.0084. Moreover, the z-score in assay [8] was 0.407 (inactive); in assay [9] it was 0.484 (inactive); in [10], -0.632; in assay [11], 0.602; in assay [12], -0.744; in [13], 0.62. For the same compound, the z-score in [14] was -0.0638; in [15], -0.75; in assay [16], 0.914; in assay [17], 0.555 (inactive); in assay [18], -0.103; in [19], 0.222. For the same compound, the z-score in assay [20] was 0.683 (inactive). In [2], this compound displayed a composite z-score of -0.0501.
